From publication PMC5540273 (PLoS ONE, 2017)

Assays:
[1] = tested on: T1, p38-alpha
T1 construct: gene MAPK14

[2] = tested on: AAK1; conditions: concentration: 1 μM, replicates: in singlicate; n = 1
[3] = tested on: ABL1-nonphosphorylated; conditions: concentration: 1 μM, replicates: in singlicate; n = 1
[4] = tested on: ABL1-phosphorylated; conditions: concentration: 1 μM, replicates: in singlicate; n = 1
[5] = tested on: ABL2; conditions: concentration: 1 μM, replicates: in singlicate; n = 1
[6] = tested on: ACVR1B; conditions: concentration: 1 μM, replicates: in singlicate; n = 1
[7] = tested on: ACVR1; conditions: concentration: 1 μM, replicates: in singlicate; n = 1
[8] = tested on: ACVR2A; conditions: concentration: 1 μM, replicates: in singlicate; n = 1
[9] = tested on: ACVR2B; conditions: concentration: 1 μM, replicates: in singlicate; n = 1
[10] = tested on: ACVRL1; conditions: concentration: 1 μM, replicates: in singlicate; n = 1
[11] = tested on: T2, ADCK3; conditions: concentration: 1 μM, replicates: in singlicate; n = 1
T2 construct: gene CABC1

[12] = tested on: ADCK4; conditions: concentration: 1 μM, replicates: in singlicate; n = 1
[13] = tested on: AKT1; conditions: concentration: 1 μM, replicates: in singlicate; n = 1
[14] = tested on: AKT2; conditions: concentration: 1 μM, replicates: in singlicate; n = 1
[15] = tested on: T3, VPS34
T3 construct: gene PIK3C3

[16] = tested on: ZAK
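Wherever %Inh is given: KINOMEscan kinase panel screen.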
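Wherever Kd is given: kd values determined as follow-up on hits from a single-replicate KINOMEscan panel screen.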

Compound	Kd [1] [nM]	%Inh [2] [%]	%Inh [3] [%]	%Inh [4] [%]	%Inh [5] [%]	%Inh [6] [%]	%Inh [7] [%]	%Inh [8] [%]	%Inh [9] [%]	%Inh [10] [%]	%Inh [11] [%]	%Inh [12] [%]	%Inh [13] [%]	%Inh [14] [%]	Kd [15] [nM]	Kd [16] [nM]
CN1CCC(n2cnc(-c3ccc(F)cc3)c2-c2ccnc(NC3CCNCC3)n2)CC1 [SB-229482]	220	7	44	0	0	0	0	0	0	7	9	5	0	0	–	–
COc1cc2ncnc(Nc3ccc(OCc4ccccc4Br)c(Cl)c3)c2cc1OC.Cl [GI261590]	–	15	0	0	16	0	0	0	4	0	22	37	0	5	–	–
CC(C)(C)OC(=O)NC1CCCN(c2cc(-c3ccc4c(N)n[nH]c4c3)nc(N)n2)C1 (stereo not shown) [GSK2286096]	–	60	0	0	6	0	0	0	0	0	8	5	0	0	–	–
Cl.Cl.c1ccc(-c2cc3ccncc3cc2OC2CCNCC2)cc1 [GSK1122999]	–	27	0	0	8	0	22	0	0	0	22	42	0	0	–	–
O=c1cc(N2CCOCC2)nc2n(Cc3cccc(Cl)c3)ccn12 [GSK2296823]	–	0	0	7	12	0	0	0	0	0	24	0	0	3	35	–
CS(=O)(=O)CCNCc1nc(-c2ccc3ncnc(Nc4ccc(OCc5cccc(F)c5)c(Cl)c4)c3c2)cs1.Cl [GW583340]	–	19	0	0	0	0	0	0	0	0	1	20	0	0	–	> 10000
Fc1cccc(COc2ccc(Nc3ncnc4cc[nH]c34)cc2Cl)c1	–	4	19	21	10	12	19	0	3	16	1	17	0	0	–	–
FC(F)(F)c1cc(Nc2nccc(-c3c(-c4ccc(Cl)cc4)nn4ncccc34)n2)ccc1Cl [GW829351]	–	4	42	0	0	0	0	0	12	0	0	27	0	0	–	–
Cn1ccc2ncnc(Oc3ccc(NC(=O)Nc4cccnc4)c(Cl)c3)c21	–	19	23	0	11	0	0	0	0	0	0	0	0	8	–	–
Clc1ccc(-c2cc(-c3c[nH]nc3-c3ccccn3)ccn2)cc1 [GW681251]	–	2	0	0	15	44	12	33	52	0	13	4	27	0	–	–
c1ccc(-c2ccc3c(-c4ccnc(Nc5ccc6c(c5)OCCO6)n4)cnn3n2)cc1 [GW818941]	–	0	0	0	12	0	24	32	11	13	0	9	0	10	–	–
Cc1ccc(NC(=O)c2cccc(C#N)c2)cc1-c1ccc(C(=O)Nc2ccncc2)cc1 [GSK1398463]	–	73	50	10	54	0	18	0	0	2	18	6	0	0	–	–
Cn1ccc2ncnc(Nc3ccc(Oc4cccc(Cl)c4)c(Cl)c3)c21	–	27	45	15	16	28	0	0	17	0	1	0	22	7	–	–
O=C(Nc1ccccc1F)NC1CCN(c2ccnc(Nc3ccc(F)cc3)n2)C1 (stereo not shown) [GSK1379722]	–	0	0	0	9	0	25	0	0	0	20	40	0	13	–	–
N#Cc1ccc(Oc2ccc(Nc3ncnc4cc[nH]c34)cc2Cl)cc1	–	14	51	6	12	15	1	27	25	6	13	8	0	0	–	–
FC(F)(F)c1ccc(-c2nn3ncccc3c2-c2ccnc(Nc3cccc(C(F)(F)F)c3)n2)cc1 [GW828205]	–	1	47	30	16	24	0	6	19	10	23	0	0	0	–	–
C[C@H]1CC[C@@H](C(=O)Nc2ccccc2)CN1c1cc(-c2ccc3c(N)n[nH]c3c2)nc(N)n1 [GSK2283293]	–	23	0	8	15	0	0	0	0	0	11	40	0	6	–	–
Cl.c1ccc(Cn2ncc3cc(Nc4ncnc5ccccc45)ccc32)cc1 [GW273749]	–	30	38	17	0	0	5	0	0	0	7	22	0	13	–	–
O=C(Nc1ccccc1)Nc1ccc(Oc2ccc3nccn3n2)cc1	–	0	66	18	27	0	5	24	9	0	15	1	13	0	–	–
Cl.Fc1ccccc1COc1ccc(Nc2ncnc3ccc(-c4nnc(C(F)(F)F)o4)cc23)cc1Cl [GW424170]	–	0	0	0	0	0	0	0	0	0	0	22	0	0	–	–
C[C@@H]1CCN(C(=O)CO)C[C@@H]1N(C)c1ncnc2[nH]ccc12	–	8	35	0	0	13	0	0	0	8	0	0	0	0	–	–
O=C(Nc1n[nH]c2nc(-c3ccco3)c(Br)cc12)c1ccc(CN2CCCC2)cc1.O=C(O)[C@H](O)[C@@H](O)C(=O)O [SB-742352]	–	0	63	36	0	0	24	0	0	0	0	0	0	0	–	–
Fc1ccc(-c2ncn(CCCNCc3ccccc3)c2-c2ccncc2)cc1	–	16	25	15	12	10	2	0	0	17	0	0	19	12	–	–
Cc1cc(N2CCC(NS(=O)(=O)c3ccc(F)cc3)CC2)nc(Nc2cccc(C#N)c2)n1.O=C(O)C(F)(F)F [GSK1653537]	–	9	0	0	2	0	0	0	0	0	0	0	0	20	–	–
COc1ccc(-c2oc3ncnc(N)c3c2-c2ccc(OC)cc2)cc1 [SB-589132]	–	6	21	10	20	0	21	0	0	12	12	55	0	0	–	–
CCCc1ccc(S(=O)(=O)NC2CCN(c3ccnc(Nc4ccc(OC)cc4)n3)C2)cc1 (stereo not shown) [GSK1379737]	–	0	0	0	14	0	0	0	0	0	0	66	0	0	–	–
CCn1c(-c2ccncc2)nc2cnccc21 [SB-735216]	–	0	26	0	0	14	40	0	4	0	15	6	0	0	–	–
Cc1ccc(O)cc1Nc1cc(C(F)(F)F)nc2ccc(-c3ccncc3)cc12 [GW630823]	–	0	21	7	14	0	11	0	0	0	10	0	5	1	–	–
